Screening data (PubChem)
Rows were chosen to be rich in hits. Some 3.6% of all compounds tested hit in one or more screens of this group.
Pf apPOL block: Pf-apPOL inhibitors, biochemical, fluorescence | Plasmodium falciparum apicoplast DNA polymerase (apPOL) | Recombinant Pf-apPOL, molecular beacon fluorescence, 1.5 h | inhibition, % at 10 µM | 210,000 tested, 0.25% active
mHTT-CaM PPI inh: mutant huntingtin-calmodulin interaction inhibitors – biochemical, AlphaScreen, primary screen; P42858; AlphaScreen His-mHTT/GST-CaM binding, luminescence; inhibition, % at 15 µM; 190,000 tested, 3.6% active; AID 1671202, 2021;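 note: 0% = both proteins with DMSO and 100% = one protein alone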
Target sequence (P42858 whole entry, looked up, stated change not applied): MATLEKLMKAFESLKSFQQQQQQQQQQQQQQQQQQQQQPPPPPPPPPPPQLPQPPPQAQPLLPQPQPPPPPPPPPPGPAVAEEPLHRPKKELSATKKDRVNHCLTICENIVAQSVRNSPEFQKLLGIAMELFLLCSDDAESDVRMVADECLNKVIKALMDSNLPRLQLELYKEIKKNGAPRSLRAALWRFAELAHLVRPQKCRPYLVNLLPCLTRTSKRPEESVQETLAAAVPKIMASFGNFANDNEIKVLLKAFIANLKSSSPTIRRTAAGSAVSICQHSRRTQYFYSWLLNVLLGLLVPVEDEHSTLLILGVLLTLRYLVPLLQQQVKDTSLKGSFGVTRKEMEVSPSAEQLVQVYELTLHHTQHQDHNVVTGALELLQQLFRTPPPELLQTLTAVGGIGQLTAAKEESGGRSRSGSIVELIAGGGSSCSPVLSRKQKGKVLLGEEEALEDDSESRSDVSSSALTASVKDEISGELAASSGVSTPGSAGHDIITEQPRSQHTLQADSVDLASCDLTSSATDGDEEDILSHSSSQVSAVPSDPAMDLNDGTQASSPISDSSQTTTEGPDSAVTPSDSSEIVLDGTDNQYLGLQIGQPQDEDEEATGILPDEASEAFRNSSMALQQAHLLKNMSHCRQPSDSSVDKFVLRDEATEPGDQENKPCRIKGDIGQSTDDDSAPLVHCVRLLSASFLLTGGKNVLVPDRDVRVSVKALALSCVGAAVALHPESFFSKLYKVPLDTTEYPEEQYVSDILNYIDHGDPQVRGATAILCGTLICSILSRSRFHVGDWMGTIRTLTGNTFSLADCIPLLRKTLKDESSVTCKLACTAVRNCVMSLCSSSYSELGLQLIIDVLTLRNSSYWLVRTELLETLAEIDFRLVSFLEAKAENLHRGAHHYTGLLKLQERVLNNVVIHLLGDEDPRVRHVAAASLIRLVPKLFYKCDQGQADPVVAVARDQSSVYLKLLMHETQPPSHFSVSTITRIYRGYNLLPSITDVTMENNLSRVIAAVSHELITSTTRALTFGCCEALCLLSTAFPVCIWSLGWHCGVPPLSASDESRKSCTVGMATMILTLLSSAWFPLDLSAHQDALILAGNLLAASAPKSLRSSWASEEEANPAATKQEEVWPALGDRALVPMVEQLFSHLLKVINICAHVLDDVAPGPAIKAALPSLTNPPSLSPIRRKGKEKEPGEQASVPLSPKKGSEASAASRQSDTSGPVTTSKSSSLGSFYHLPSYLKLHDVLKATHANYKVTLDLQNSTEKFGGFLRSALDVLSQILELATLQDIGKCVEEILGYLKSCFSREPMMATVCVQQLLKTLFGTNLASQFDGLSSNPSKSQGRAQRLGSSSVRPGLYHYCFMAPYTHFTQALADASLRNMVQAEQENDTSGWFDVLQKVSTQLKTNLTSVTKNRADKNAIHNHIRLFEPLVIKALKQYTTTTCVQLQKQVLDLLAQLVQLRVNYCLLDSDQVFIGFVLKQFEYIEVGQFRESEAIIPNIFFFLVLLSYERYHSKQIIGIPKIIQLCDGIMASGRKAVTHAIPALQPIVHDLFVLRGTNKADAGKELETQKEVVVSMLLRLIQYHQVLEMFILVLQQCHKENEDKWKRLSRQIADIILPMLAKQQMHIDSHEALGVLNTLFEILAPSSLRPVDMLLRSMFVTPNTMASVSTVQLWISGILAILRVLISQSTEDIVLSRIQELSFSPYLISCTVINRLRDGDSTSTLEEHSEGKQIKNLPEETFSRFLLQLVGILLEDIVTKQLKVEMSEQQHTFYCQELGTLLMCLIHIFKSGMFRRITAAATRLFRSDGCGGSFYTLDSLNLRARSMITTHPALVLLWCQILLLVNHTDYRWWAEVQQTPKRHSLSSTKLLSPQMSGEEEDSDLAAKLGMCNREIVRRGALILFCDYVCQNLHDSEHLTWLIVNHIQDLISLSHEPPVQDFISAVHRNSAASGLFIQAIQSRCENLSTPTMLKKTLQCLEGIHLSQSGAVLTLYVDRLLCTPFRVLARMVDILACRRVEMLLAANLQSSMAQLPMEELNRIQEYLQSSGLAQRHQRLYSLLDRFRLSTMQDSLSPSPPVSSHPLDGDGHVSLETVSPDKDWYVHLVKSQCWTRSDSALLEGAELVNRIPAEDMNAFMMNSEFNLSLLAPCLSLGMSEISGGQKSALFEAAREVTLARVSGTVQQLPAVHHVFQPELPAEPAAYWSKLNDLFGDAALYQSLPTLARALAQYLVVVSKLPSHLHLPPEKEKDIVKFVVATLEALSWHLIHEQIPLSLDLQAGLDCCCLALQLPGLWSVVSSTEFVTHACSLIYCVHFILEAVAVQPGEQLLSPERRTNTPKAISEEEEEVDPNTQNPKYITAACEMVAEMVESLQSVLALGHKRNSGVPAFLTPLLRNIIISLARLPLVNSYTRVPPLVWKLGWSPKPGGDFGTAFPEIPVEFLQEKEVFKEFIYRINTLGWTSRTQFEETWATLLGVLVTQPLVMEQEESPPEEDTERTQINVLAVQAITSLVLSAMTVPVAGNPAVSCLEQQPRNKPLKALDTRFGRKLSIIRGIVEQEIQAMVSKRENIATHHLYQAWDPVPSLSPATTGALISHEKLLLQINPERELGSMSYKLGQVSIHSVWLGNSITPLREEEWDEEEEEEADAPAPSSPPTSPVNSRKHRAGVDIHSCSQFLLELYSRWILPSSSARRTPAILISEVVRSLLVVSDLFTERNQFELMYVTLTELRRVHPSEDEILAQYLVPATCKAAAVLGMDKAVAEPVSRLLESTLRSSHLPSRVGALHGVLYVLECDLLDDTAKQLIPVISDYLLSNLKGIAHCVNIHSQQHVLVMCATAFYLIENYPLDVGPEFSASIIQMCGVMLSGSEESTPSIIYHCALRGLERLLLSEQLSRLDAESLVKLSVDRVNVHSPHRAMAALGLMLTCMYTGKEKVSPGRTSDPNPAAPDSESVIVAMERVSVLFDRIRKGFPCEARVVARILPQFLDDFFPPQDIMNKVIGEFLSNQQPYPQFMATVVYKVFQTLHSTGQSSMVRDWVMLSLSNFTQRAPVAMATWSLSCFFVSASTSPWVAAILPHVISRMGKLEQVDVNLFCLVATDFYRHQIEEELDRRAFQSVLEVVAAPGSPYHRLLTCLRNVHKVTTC
The depositor's hits bear a star; . = no result shown; ! = a repeat was not active. Cut-off read from the data, not from the text of the source: active = inhibition above about 50%; inactive = the rest.

SMILES	Pf apPOL block	mHTT-CaM PPI inh
Cc1ccc(C(=O)CC(=O)c2ccccc2O)cc1	-1	45
O=C(O)c1ccc(NC(=O)c2cc3ccccc3o2)cc1	-1	0
CN(C)C1CN(C(=O)c2cccn2C)CCC1(O)c1ccccc1 (configuration not stated)	0	3
CC(C)n1cc2cc(C(=O)NCc3nc4ccccc4n3C)sc2c1	-1	39
CN(CC1(C)CCOCC1)S(=O)(=O)c1ccccc1C(F)(F)F	-1	-3
Cc1ccccc1-c1ccc(CN2C(C(C)C)C(=O)N(Cc3cn(CCC4OCCO4)nn3)CCS2(=O)=O)cc1 (configuration not stated)	-5	71*
O=S(=O)(Cc1ccc(Cl)cc1)N1CCC(n2c(-c3ccco3)nc3cccnc32)C1 (configuration not stated)	-3	2
CNC(=O)N1CCOc2ccc(C)cc21	-6	-4
COc1cccc(C(C)NC(=O)C2CCN(Cc3cn(C)c4ccccc34)CC2)c1 (configuration not stated)	-7	2
COCCn1c(CC2CCN(S(=O)(=O)Cc3cccc(Cl)c3)C2)nc2cccnc21 (configuration not stated)	-2	1
COc1cc(C(CC(=O)N2CCOCC2)c2c(OC)cc(OC)c3c(-c4ccccc4)cc(=O)oc23)cc(OC)c1OC (configuration not stated)	-6	47
COC(=O)c1ccc(NC(=O)CSc2nc(=O)[nH]c3c2CCC3)cc1	2	3
O=C(Nc1ccc2c(c1)OCCO2)c1ccnc(N2CCNC(c3ccccc3)C2)c1 (configuration not stated)	4	16
CCOc1nccnc1N1CCC(N(C)C(=O)c2ccsc2)C1 (configuration not stated)	-1	-2
COc1ccc(C(=O)Nc2cccc(NC(C)=O)c2)cc1OC	0	-1
COc1ccc(OC)c(CN2CCN(Cc3ccc(OC)c(OC)c3)CC2)c1	-3	1
COc1ccc(Cl)cc1NC(=O)N1CCC2(CC1)Nc1ccccc1-n1cccc12	-6	32
Cc1ccc(Cl)cc1NC(=O)C1CC(=O)N(CCc2c[nH]c3ccc(F)cc23)C1 (configuration not stated)	-4	89*
Nc1ccc(C23CC4CC(CC(C4)C2)C3)cc1	-8	58*
CCn1cnc2cc(NCc3ccc(Cl)cc3)ccc21	-3	30
Cn1nc(-c2nc(-c3cccc(F)c3)no2)c2c1CCN(C(=O)c1ccc(F)c(F)c1)C2	-2	-8
Cc1c(O)ccc2c(CN3CCC(C)CC3)cc(=O)oc12	-6	-2
CC(=O)Nc1c(C(=O)c2ccc(F)cc2)oc2ccc(Cl)cc12	-4	-2
C[C@H](c1ccccc1)N1C[C@@H](COCc2ccccc2)Oc2cc(N3CC[C@@H](N(C)C)C3)ccc2S1(=O)=O	-4	100*
CCOc1ccccc1-n1c(SCC(=O)NCCc2ccccc2)nc2n[nH]c(C)c2c1=N	-4	12
SMILES	Pf apPOL block	mHTT-CaM PPI inh
CCC(C)NC(=O)c1cnn2c(C)c(Cc3cccc(Cl)c3)c(C)nc12 (configuration not stated)	-6	82*
COc1ccc(C2CCCN2C(=O)c2cc(C3CC3)on2)cc1 (configuration not stated)	-1	1
Cc1cc(C)cc(-n2ccnc2SCC(=O)Nc2cccc(C(F)(F)F)c2)c1	4	52*
COc1ccc(CNCc2ccc3c(c2)OCO3)cc1Br	5	-1
O=C(NCc1ccc2[nH]c3c(c2c1)CCCC3)C12CC3CC(CC(C3)C1)C2	-6	98*
CCCC(C)NS(=O)(=O)c1ccc(C)cc1 (configuration not stated)	0	-8
Cc1cc2c(cc1C)NC(CC(=O)Nc1ccccc1OC(F)F)C(=O)N2 (configuration not stated)	5	50*!
CN1CCc2cc(C(CNS(=O)(=O)c3ccc(Cl)s3)N3CCOCC3)ccc21 (configuration not stated)	-12	99*
O=C(NCc1ccc(F)cc1F)c1nnn2c1COC(c1ccc(Cl)cc1)C2 (configuration not stated)	0	6
O=C(Nc1ccc2c(c1)OCCO2)N1CCC2(CC1)Nc1ccccc1-n1cccc12	4	62*
Cc1nnc(NC(=O)CN2CC(c3nc(Cc4ccccc4)no3)C2)s1	-5	-3
Cc1n[nH]c(C)c1S(=O)(=O)N1CCc2c(c(-c3nc(-c4ccccc4)no3)nn2C)C1	-2	53*
Cc1ccc(Sc2c(C)nn(S(=O)(=O)c3ccccc3[N+](=O)[O-])c2C)cc1	1	50*
O=C(/C=C/c1ccccc1)NCCc1nc2ccccc2[nH]1	-3	7
CCOC(=O)Oc1ccc2c(=O)c(-c3ccccc3Cl)coc2c1	-3	16
COc1ccc(C(CCN2CCCCC2)c2c(OC)cc(OC)c3c(-c4ccccc4)cc(=O)oc23)cc1 (configuration not stated)	-8	99*
c1csc(C2=NN3C(C2)c2ccccc2OC3c2ccc3c(c2)OCO3)c1 (configuration not stated)	1	14
CC(=O)N(CN1C(=O)c2ccc([N+](=O)[O-])cc2C1=O)c1ccc(Oc2ccc(Cl)cc2)cc1	92*	3
O=S(=O)(Nc1ccccc1SCc1ccc2nonc2c1)c1cccs1	-10	.
Cn1cc2c3c(cccc31)CN(C(=O)Cc1cccc(F)c1)CC2	-1	53*
COc1ccccc1CNC(=O)C1c2cc(OC)c(OC)cc2C(=O)N(C)C1c1ccccc1F (configuration not stated)	-6	0
CSC1=NSC2=NC(=O)/C(=C\c3ccc(C)o3)C(=N)N12	7	1
O=C(NCc1cccnc1)[C@@H]1CC=C[C@@H]2CCN(Cc3ccc(Cl)c(Cl)c3)C(=O)[C@@H]21	-6	59*
COc1cc(C2c3c(-c4ccc(F)cc4)n[nH]c3C(=O)N2c2ccccc2)ccc1O (configuration not stated)	-1	78*
Cc1ccc(NC(=O)N2CCn3c(C)ccc3C2C(C)C)cc1C (configuration not stated)	-4	6
SMILES	Pf apPOL block	mHTT-CaM PPI inh
Cc1cccc(C(=O)NC(Nc2cccc([N+](=O)[O-])c2)C(Cl)(Cl)Cl)c1 (configuration not stated)	2	11
Oc1ccccc1CN1CCCC1	-1	1
CCN(CC)C(=O)C1CCN(c2nc3ccc(-c4cccs4)nc3s2)CC1	-1	64*
O=C1CC(NC(=O)NCc2ccc(Cl)cc2)CN1 (configuration not stated)	-4	-15
Cc1noc(-c2cccs2)c1C(=O)N1CCC(Cc2ccccc2)CC1	2	71*
O=C(NC(=O)c1cccc(=O)o1)Oc1ccccc1	-11	.
Cc1ccc(Cl)cc1N1CCN(C(=O)c2ccc(Cn3cncn3)cc2)CC1	-4	89*
O=C(NC1CC1)c1cccc(OCC2CCCN(C(=O)c3cccc(F)c3)C2)c1 (configuration not stated)	-1	-1
COc1ccc(C(=O)N2CCCC(c3nc(CCNC(=O)C4CC4)cs3)C2)cc1 (configuration not stated)	-1	8
Cc1ccc(NCC(O)Cn2c(C)c(C)c3ccccc32)cc1C (configuration not stated)	-2	71*
O=C(CCSc1ccc(Cl)cc1)Nc1nc(-c2ccncc2)cs1	1	-6
